Screens (PubChem)
HT1080NT lethal – kills 2HG-producing HT-1080-NT fibrosarcoma cells; HT-1080-NT fibrosarcoma viability, CellTiter-Glo ATP luminescence, 48 h; Potency, µM (highest dose often 46.1 µM), hits mostly cytotoxic; 360,000 compounds, 1.6% hits; AID 686970;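 note: NT is the 2HG producing partner of a matched IDH1 knockdown line; nearly all actives have a fitted effect of over 55% in size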
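Fibrosarcoma NT cells, 750 per well in 5% FBS RPMI, were exposed to compound for 48 hours. Viability: CellTiter-Glo luminescence.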
ALOX12 inh – ALOX12 (human) lipoxygenase inhibition; P18054; purified 12hLO, xylenol orange hydroperoxide absorbance; Potency, µM (titrated, usually from 108 µM), usual class: inhibitors; 580,000 compounds, 1.1% hits
Target sequence (P18054 whole entry, looked up): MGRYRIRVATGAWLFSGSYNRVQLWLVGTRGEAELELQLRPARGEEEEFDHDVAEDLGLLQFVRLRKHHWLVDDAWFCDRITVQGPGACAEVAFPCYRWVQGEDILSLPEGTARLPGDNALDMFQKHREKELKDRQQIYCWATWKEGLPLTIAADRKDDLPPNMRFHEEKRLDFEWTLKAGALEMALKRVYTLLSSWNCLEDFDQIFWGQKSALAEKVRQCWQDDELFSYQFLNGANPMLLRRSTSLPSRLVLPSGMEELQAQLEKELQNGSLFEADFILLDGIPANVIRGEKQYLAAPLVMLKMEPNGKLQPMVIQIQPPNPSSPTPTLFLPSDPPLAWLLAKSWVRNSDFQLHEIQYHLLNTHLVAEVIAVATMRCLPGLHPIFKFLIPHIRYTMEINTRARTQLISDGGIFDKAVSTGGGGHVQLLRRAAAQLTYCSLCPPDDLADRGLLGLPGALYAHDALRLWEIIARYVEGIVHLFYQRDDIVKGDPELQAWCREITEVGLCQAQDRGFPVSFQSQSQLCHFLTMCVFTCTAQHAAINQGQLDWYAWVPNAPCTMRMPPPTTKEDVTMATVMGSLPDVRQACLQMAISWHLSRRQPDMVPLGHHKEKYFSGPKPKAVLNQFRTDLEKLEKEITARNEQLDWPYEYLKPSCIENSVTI
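Purified human 12hLO at 150 nM in 25 mM Hepes, 0.01% Triton X-100, pH 7.0, preincubated 15 min at room temperature with compound. Reaction started with 40 uM arachidonic acid, 30 min at room temperature. Hydroperoxide measured by Fe-xylenol orange, 573/405 nm absorbance ratio.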
HT1080 IDH1KD tx – kills HT-1080 cells with IDH1 knockdown; HT-1080 IDH1 knockdown viability, ATP luminescence, 48 h; Potency, µM (highest dose often 46.1 µM), most hits filed as cytotoxic; 360,000 compounds, 2% hits
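In this qHTS, HT-1080 cells depleted of IDH1 are exposed for 48 h at 37 °C to compound titrations. Toxicity is scored from CellTiter-Glo luminescence, with DMSO as full viability and medium alone as none.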
IL1B secr inh – inhibitors of inflammasome signaling (IL-1 beta secretion) | 360,000 compounds, 4.7% hits | activity change, % at 57.5 µM | THP-1 LPS/ATP IL-1B secretion, AlphaLISA, 16 h; stronger effect = lower value | AID 743279; in the data active = activity change below about -50%; inconclusive = mostly about -30% to -49%
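THP-1 cells pretreated 1 hr with compounds (up to 57.5 uM final), then stimulated with LPS (250 ng/mL final) plus ATP (1.25 mM final); secreted IL-1B measured by AlphaLISA after 16 hr, decreased signal indicating inhibition.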
TDP1 cell CPT – DT40-hTDP1 cell growth loss with CPT; Potency, µM (highest dose often 46.2 µM), actives largely listed as inhibitors; 420,000 compounds, 12% hits; chicken DT40 Tdp1-/-;hTDP1 cells + 20 nM CPT, ATP luminescence, 48 h; note: nearly all actives have a fitted effect of over 55% in size
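Cell growth measured by CellTiter-Glo luminescence after a minimum 48 h, 37 C compound exposure with 20 nM CPT in Tdp1-knockout DT40 cells stably expressing hTDP1, seeded 400/well; qHTS titration format.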
TDP1 cell noCPT – qHTS for Inhibitors of human tyrosyl-DNA phosphodiesterase 1 (TDP1): qHTS in cells in absence of CPT; 420,000 compounds, 15% hits; DT40 Tdp1-/- hTDP1 cells, no CPT, ATP luminescence, 48 h; Potency, µM (series often up to 46.2 µM), actives largely listed as inhibitors; note: nearly all actives have a fitted effect of over 55% in size
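A cellular qHTS used chicken DT40 cells lacking endogenous Tdp1 but carrying stably transfected human TDP1. Compounds were applied without camptothecin, and cell growth kinetics were judged by ATP-dependent luminescence after ≥48 hr.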
Hits are given with their value; - = inactive; ? = inconclusive; . = not tested or not shown; [ ] = another dose, or the depositor's remark. Many of the other results were omitted from the sample, so hits are more common in it than they were. Unless noted, calls come from the whole dose curve; as a rule, active = well fitted curve in the direction sought with a large enough effect; inconclusive = small, poorly fitted or top-dose-only effect, or another doubt; inactive = no such curve, though single readings can be large; an effect the other way counts as inactive or inconclusive.

SMILES	HT1080NT lethal	ALOX12 inh	HT1080 IDH1KD tx	IL1B secr inh	TDP1 cell CPT	TDP1 cell noCPT
COc1ccc(C(=O)/C=C/c2c(C)cc(C)cc2C)cc1	.	-	.	.	.	.
CC(C)(C)OC(=O)N(CCc1ccccc1)Cc1ccccc1OCc1cccc(NC(=O)/C=C/c2ccccc2)c1	-	-	-	-	9.2µM	7.3µM
CC(C)Oc1ccc(C(=O)Nc2ccc(NC(=O)c3ccco3)c(Cl)c2)cc1	-	-	-	?	?	?
O=C(NNc1nc2ccc(F)cc2s1)c1cccc(F)c1	?	?	15µM	-	12µM	?
CCOc1cccc(/C=C/c2ccc3cccc(O)c3n2)c1OC	?	?	?	-	21µM	18µM
O=C(NCC1CCCO1)c1ccc(Cn2c(SCc3ccc(F)cc3)nc3cccnc32)cc1 (stereo not drawn)	.	-	.	.	.	.
Oc1cccc(CN2CCOCC2)c1O	-	?	-	-	25.9µM	?
Cc1ccc(NC(=O)C2CCN(C(=O)C(C)(C)C)CC2)cc1S(=O)(=O)N1CCCCC1	.	-	.	.	.	.
C=CCNC(=O)N1CCCC1C(=O)Nc1cccc(-n2cccn2)c1 (stereo not drawn)	.	-	.	.	.	.
Cc1ccc(NC(=S)NNC(=S)NNc2ccccc2)cc1C	-	40µM	-	-	-	23µM
CCCN1C(=O)CCc2cc(NS(=O)(=O)CC)ccc21	.	-	.	.	.	.
Oc1ccc(-c2sc(Nc3ccccc3)n[n+]2-c2ccc(F)cc2)cc1	-	?	-	-	-	-
CC1(C)CC2CC(C)(CN2S(=O)(=O)c2ccc(C(=O)Nc3ccc(Cl)c(S(=O)(=O)N4CCOCC4)c3)cc2)C1 (stereo not drawn)	-	-	-	-	3.26µM	3.66µM
CSCCCNC(=S)NCC(C)(C)N1CCOCC1	.	-	.	.	.	.
COc1ccc(-c2noc([C@@H]3Cc4nc[nH]c4CN3C(=O)NC3CCCCC3)n2)cc1	.	3.5µM	.	.	.	.
COc1cc(C(=O)Nc2oc3ccccc3c(=O)c2-c2ccc3c(c2)OCO3)cc(OC)c1OC	.	-	.	.	.	.
CC(C)C[C@H](NC(=O)NCCc1ccccc1F)C(=O)O	.	-	.	.	.	.
COc1ccc(Br)c(C(=O)OC(C)C(=O)Nc2c(C)n(C)n(-c3ccccc3)c2=O)c1 (stereo not drawn)	.	-	.	.	.	.
C/C(=N\NC(=O)c1cccc(C)c1)c1ccc(C)s1	.	-	.	.	.	.
O=C(Nc1nc(-c2ccccc2)cs1)C1CCCN(S(=O)(=O)c2ccccc2)C1 (stereo not drawn)	?	?	?	-	6.5µM	6.5µM
Cc1cccc(C2c3[nH]c4ccccc4c3CCN2Cc2cccn2-c2ncccn2)c1 (stereo not drawn)	?	-	?	-87	?	23µM
CCN(CC)CCCNC(=S)N1CCN(c2nc(-c3ccc(F)cc3)cs2)CC1	20.6µM	?	8.2µM	-57.8	14.6µM	6.51µM
COc1cc(OC)cc(C(=O)Nc2ccc3nc(N4CCC(C)CC4)cc(C)c3c2)c1	.	-	.	.	9.2µM	4.6µM
CC(=O)N1CCC(Cc2ccc(C(=O)N(C)C)cc2)CC1	.	-	.	.	.	.
O=C(NC(=S)NCc1nc2ccccc2[nH]1)c1ccccc1F	-	-	-	-	23µM	16µM
SMILES	HT1080NT lethal	ALOX12 inh	HT1080 IDH1KD tx	IL1B secr inh	TDP1 cell CPT	TDP1 cell noCPT
COCCOC1CCN(C(=O)c2ccc3oc(-c4cccc(F)c4)nc3c2)CC1	.	-	.	.	.	.
COc1ccc(NC(=O)Cn2c(=O)c(-c3cc(C)ccc3NC(C)=O)nc3ccccc32)c(OC)c1	.	-	.	.	-	-
CCn1cc([N+](=O)[O-])c(C(=O)Nc2nc(-c3ccc(C)cc3)c(C)s2)n1	-	-	?	-55	-	-
Cc1ccc(NC(=O)Nc2nnc(SCC(=O)N3CCC(C)CC3)s2)cc1	.	-	.	.	?	23µM
COc1cc2c(cc1OC)CN(C(=O)/C=C/c1ccc(F)cc1)CC2	-	-	-	-	?	?
O=[N+]([O-])c1cc(C(F)(F)F)cc([N+](=O)[O-])c1NCCNC(=S)Nc1ccc(Cl)c(Cl)c1	16.4µM	?	?	-80.5	?	20.6µM
CCCOc1ccc(C(=O)NCC(c2cccs2)N(C)C)cc1OC (stereo not drawn)	-	-	-	-	?	-
CCN(CC)C(=S)SC1CCCCN(C(=O)c2ccccc2)C1=O (stereo not drawn)	-	-	-	-	18.4µM	-
COc1cc(OC)nc(C(NC(=O)C2CCN(Cc3ccc(N(C)C)cc3)CC2)c2ccc(F)cc2)n1 (stereo not drawn)	-	-	-	-	?	?
COc1cc(OC)cc(-c2c(-c3cccs3)c3cc(-c4ccc5c(c4)OCCO5)ccc3n2C)c1	-	-	-	-	?	15µM
CCOc1ccc2[nH]cc(S(=O)(=O)c3ccc(Cl)cc3)c(=O)c2c1	-	-	-	-	9.2µM	9.2µM
C[C@H](CO)N1C[C@H](C)[C@@H](CN(C)Cc2ccc(-c3ccccc3)cc2)Oc2c(NC(=O)Nc3ccc(C(F)(F)F)cc3)cccc2C1=O	-	-	-	-	8.2µM	?
O=[N+]([O-])c1ccc(Nc2ccc(Cl)cc2)nc1	-	?	?	-57	-	-
Cc1ccc(CNC(=O)CN2C(=O)CC(c3ccc(C)c(C)c3)=Nc3ccccc32)cc1	.	-	.	.	?	?
FC(F)(F)c1nc2ccccc2n2c(-c3ccc(Cl)cc3Cl)nnc12	?	-	?	-	20.6µM	20.6µM
CCOc1c(OC(C)=O)ccc(/C=C/c2ccc3cccc(OC(C)=O)c3n2)c1[N+](=O)[O-]	?	-	?	-	?	?
CC(C)NC(=O)c1ccc(-c2ccc(F)cc2)o1	.	-	.	.	.	.
CNC(=O)[C@@H](C1CC1)N1CCC[C@H]1C(=O)NCCOC	.	-	.	.	.	.
Cc1cc(Cl)ccc1OCC(=O)NNC(=O)c1ccco1	-	-	-	-	-	-
CC(=O)N1N=C(c2ccccc2)CC1c1cn(C)c2ccccc12 (stereo not drawn)	-	-	-	?	?	20.6µM
COc1ccc2cc3c(N)nn(C(=O)c4ccc(F)cc4Cl)c3nc2c1	.	-	.	.	9.2µM	8.2µM
COc1c(O)cccc1/C=N/NC(=O)Cn1ccnc1C	-	-	-	-	?	23µM
CC(C)(C)OC(=O)N(CCc1ccccc1)Cc1cccc(OCc2cccc(NC(=O)c3ccccc3)c2)c1	-	-	-	?	23µM	18µM
CC(C)NC(=O)C1Cc2c(-c3ccc4c(c3)OCO4)ccnc2O1 (stereo not drawn)	-	-	-	-	?	?
Cc1c(NC(=O)/C(C#N)=C/c2ccc(-c3cccc(Cl)c3)o2)c(=O)n(-c2ccccc2)n1C	-	?	-	-	?	20.6µM
SMILES	HT1080NT lethal	ALOX12 inh	HT1080 IDH1KD tx	IL1B secr inh	TDP1 cell CPT	TDP1 cell noCPT
COCc1noc([C@@H]2CC(F)(F)CN2C(=O)Cc2cccc(F)c2)n1	.	-	.	.	.	.
O=C(OCc1ccccc1)c1cccnc1Cl	-	-	-	-	-	-
COc1ccc(CNC(=O)Cn2c(-c3cccc(Cl)c3)nc(C)c(CCO)c2=O)cc1OC	.	-	.	.	.	.
COc1ccc(Nc2nnc(-c3ccc(C(N)=O)cc3)c3ccccc23)cc1	-	?	-	?	?	?
O=C(c1cccc(S(=O)(=O)N2CCCC2)c1)N1CCN(c2ccccc2)CC1	?	-	?	-	?	?
CC(C)NC(=O)Cn1cccc1-c1nc(-c2ccc(Cl)cc2)no1	.	-	.	.	.	.
